Screening results as filed in PubChem.
A selection: hits, their analogues and other compounds. The true share with any hit is near 2.9%.
PAFAH1B2 inh – inhibitors of human PAFAH1B2. P68402. recombinant PAFAH1B2, FP-rhodamine activity probe, fluorescence polarization. inhibition, % at 3.39 µM. 1.2% of 340,000 active. AID 492953;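 active = inhibition above the mean of all tested compounds plus 3 SD, cut at about 24% in these data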;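 also: 0% = enzyme with DMSO and 100% = wells lacking PAFAH1B2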
Target sequence (P68402 whole entry, looked up): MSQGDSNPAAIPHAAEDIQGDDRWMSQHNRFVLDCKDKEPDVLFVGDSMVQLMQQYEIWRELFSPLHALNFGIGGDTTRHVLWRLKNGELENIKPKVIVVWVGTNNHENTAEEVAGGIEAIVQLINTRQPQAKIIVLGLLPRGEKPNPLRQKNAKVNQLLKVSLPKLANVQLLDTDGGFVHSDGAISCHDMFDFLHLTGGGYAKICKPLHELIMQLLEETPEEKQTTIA
PAFAH2 FP inh – PAFAH2 (human) inhibition; Q99487; recombinant PAFAH2, FP-rhodamine activity probe, fluorescence polarization; inhibition, % at 3.39 µM; 0.99% of 340,000 active; AID 492956;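 active = inhibition above the mean over all tested compounds plus 3 SD, cut at about 30% in these data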;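 also: inhibitors block probe labeling of enzyme so polarization drops; 0% = enzyme with DMSO and 100% = wells lacking PAFAH2 protein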
rCAG binder – r(CAG) repeat RNA binding; TO-PRO-1 dye displacement fluorescence; inhibition, % at 3 µM; 1.3% of 370,000 active;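 active = inhibition above the plate cutoff, the mean of all test compounds on that plate plus 3 SD, cut at about 35% in these data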;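 also: 0% = DMSO alone and 100% = 100 µM mitoxantrone as full dye displacement; higher means more dye released from RNA so lower well fluorescence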
EBNA-1 inhibitor – blocks EBNA-1 binding to DNA; EBNA-1 DNA binding, fluorescence polarization; inhibition, % at 14.8 µM; 0.34% of 300,000 active; AID 1950; in the data active = inhibition above about 28%
ZTA counter – counter-screen for EBNA-1 inhibitors: inhibitors of Epstein-Barr virus ZTA; 0.15% of 320,000 active; P03206; AID 2234; inhibition, % at 11 µM; ZTA-DNA binding, fluorescence polarization; in the data active = inhibition above about 33%
Target sequence (P03206 whole entry, looked up): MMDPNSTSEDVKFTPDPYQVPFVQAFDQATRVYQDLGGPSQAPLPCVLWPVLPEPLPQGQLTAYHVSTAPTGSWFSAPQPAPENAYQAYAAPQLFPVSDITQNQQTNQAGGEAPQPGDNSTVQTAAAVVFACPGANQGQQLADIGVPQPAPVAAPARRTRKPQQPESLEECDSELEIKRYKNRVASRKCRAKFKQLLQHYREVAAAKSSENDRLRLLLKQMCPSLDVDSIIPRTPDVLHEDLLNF
PAFAH1B3 inh – blocks human PAF acetylhydrolase 1B catalytic subunit 3 | recombinant PAFAH1B3, FP-rhodamine probe, fluorescence polarization | inhibition, % at 3.39 µM | 0.28% of 340,000 active;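 active = inhibition above the screen-wide average of all tested compounds plus 3 SD, cut at about 25% in these data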;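 also: 0% = enzyme with DMSO only and 100% = wells lacking PAFAH1B3 protein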
EBNA-1 inh conf – EBNA-1 (EBV) inhibition, confirmation; shares compounds with EBNA-1 inhibitor; Recombinant EBNA-1 DBD, Cy5-DNA fluorescence polarization; inhibition, % at 14.8 µM; 35% of 830 active; AID 2292;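 active = mean inhibition across replicates above a set limit taken from the earlier primary screen, cut at about 28% in these data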;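 also: plate controls were EBNA-1 protein with DMSO for no effect and wells lacking EBNA-1 for full effect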
ZTA DNA inh trip – ZTA (EBV) inhibition, triplicate counter-screen; 830 tested, under 10 active; inhibition, % at 11.1 µM; AID 2328; Zta-ZRE DNA binding, Cy5 fluorescence polarization; shares compounds with EBNA-1 inhibitor;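 active = mean inhibition over triplicates above a set limit taken from the primary EBNA-1 screen, cut at about 37% in these data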;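 also: purified full length Zta protein with Cy5 labeled ZRE DNA probe; 0% = Zta with DMSO and 100% = wells lacking Zta protein; inhibitors lower polarization by freeing the labeled DNA probe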
* hit, by the source's call.

Results for Cc1ccnc(NC(=O)c2ccc3c(c2)C(=O)N(CCC(C)C)C3=O)c1 ?
PAFAH1B2 inh: 7.1; PAFAH2 FP inh: 3.5; rCAG binder: -1.8; EBNA-1 inhibitor: 7.7; ZTA counter: -5.9; PAFAH1B3 inh: 9.4

Results for Cc1ccccc1C(=O)Nc1ccc(S(=O)(=O)Nc2onc(C)c2C)cc1 ?
PAFAH1B2 inh: -3.6; PAFAH2 FP inh: 2.3; rCAG binder: 4.8; EBNA-1 inhibitor: 1.1; ZTA counter: 1.7; PAFAH1B3 inh: 5.2

Results for CCC(=O)N1CCN(c2ccccc2NC(=O)COc2ccc(C(C)C)cc2)CC1 ?
PAFAH1B2 inh: 8.0; PAFAH2 FP inh: -7.1; rCAG binder: -5.7; EBNA-1 inhibitor: 72.6*; ZTA counter: 13.5; PAFAH1B3 inh: 5.1; EBNA-1 inh conf: 3.2; ZTA DNA inh trip: 1.5

How did COc1ccccc1OCCn1nc2ccccc2c1OC do in these assays?
rCAG binder: -1.6

What do the screens show for `Cn1c(C(=O)N2CCN(c3nc4ccccc4s3)CC2)cc2sccc21`?
PAFAH1B2 inh: -4.2; PAFAH2 FP inh: -7.5; rCAG binder: 3.9; EBNA-1 inhibitor: 50.9*; ZTA counter: 6.6; PAFAH1B3 inh: 1.6; EBNA-1 inh conf: 30.8*; ZTA DNA inh trip: 2.5

Results for O=C(NCc1ccc2c(c1)OCO2)C12CN(Cc3ccccc3)CC1C(c1cccc([N+](=O)[O-])c1)=NO2 (stereo unspecified) ?
PAFAH1B2 inh: 4.5; PAFAH2 FP inh: 1.8; rCAG binder: 8.1; EBNA-1 inhibitor: 174.0*; ZTA counter: 10.8; PAFAH1B3 inh: 10.8; EBNA-1 inh conf: -20.7; ZTA DNA inh trip: -4.9

How did CCOC(=O)N1CCN(S(=O)(=O)c2ccc(F)c(C(=O)Nc3cccc(Cl)c3C)c2)CC1 do in these assays?
PAFAH1B2 inh: 1.4; PAFAH2 FP inh: -4.7; rCAG binder: 3.1; EBNA-1 inhibitor: 81.4*; ZTA counter: -7.6; PAFAH1B3 inh: 2.4; EBNA-1 inh conf: 12.4; ZTA DNA inh trip: -1.8

Results for Cc1ccc(-c2csc(NC(=O)CSc3nc4ccccc4[nH]3)n2)cc1 ?
PAFAH1B2 inh: 6.7; PAFAH2 FP inh: -27.2; rCAG binder: 14.1; PAFAH1B3 inh: 9.9

What do the screens show for `O=C(NN1C(=O)c2ccc3c4c(ccc(c24)C1=O)CC3)c1ccc(Br)cc1`?
PAFAH1B2 inh: -1.2; PAFAH2 FP inh: -12.9; rCAG binder: 9.1; EBNA-1 inhibitor: 55.4*; ZTA counter: -6.8; PAFAH1B3 inh: -7.3; EBNA-1 inh conf: 6.4; ZTA DNA inh trip: 8.5

What do the screens show for `Cn1nnnc1SCc1ccc(C(=O)Nc2ccc(Br)cc2)cc1`?
PAFAH1B2 inh: -1.3; PAFAH2 FP inh: 11.5; rCAG binder: 0.3; EBNA-1 inhibitor: 39.4*; ZTA counter: 6.6; PAFAH1B3 inh: 7.6; EBNA-1 inh conf: 17.8; ZTA DNA inh trip: 1.4

Results for O=C(CSc1nc2nc3c(cc2c(=O)n1-c1ccccc1)CCCC3)Nc1cccc2ccccc12 ?
PAFAH1B2 inh: 1.9; PAFAH2 FP inh: -7.0; rCAG binder: 14.1; EBNA-1 inhibitor: 9.4; ZTA counter: 15.7; PAFAH1B3 inh: 2.1

Results for COc1ccc(NC(=O)C(=O)c2cn(CC(=O)N3CCCC3)c3ccccc23)cc1 ?
PAFAH1B2 inh: 0.5; PAFAH2 FP inh: -1.9; rCAG binder: 5.1; EBNA-1 inhibitor: -5.0; ZTA counter: -2.9; PAFAH1B3 inh: -6.0

How did COc1ccc(C(=O)Nc2ccc3c(c2)C(=O)NC3=O)cc1 do in these assays?
PAFAH1B2 inh: -3.2; PAFAH2 FP inh: -14.6; rCAG binder: 2.0; EBNA-1 inhibitor: 32.8*; ZTA counter: 10.2; PAFAH1B3 inh: -3.3; EBNA-1 inh conf: 26.1; ZTA DNA inh trip: 5.5

Results for COC(=O)c1ccc(Nc2cc(C)nc(-c3ccccc3O)n2)cc1 ?
PAFAH1B2 inh: -1.1; PAFAH2 FP inh: -8.4; rCAG binder: 4.3; EBNA-1 inhibitor: 29.4*; ZTA counter: -2.9; PAFAH1B3 inh: 1.0; EBNA-1 inh conf: 0.1; ZTA DNA inh trip: -3.8

How did COc1cccc(NC(=O)COC(=O)c2nc(Cl)ccc2Cl)c1 do in these assays?
PAFAH1B2 inh: -5.2; PAFAH2 FP inh: -2.9; rCAG binder: 2.9; EBNA-1 inhibitor: -9.7; ZTA counter: -13.6; PAFAH1B3 inh: 2.3
